Source: PubChem BioAssay AID1224865 (Sanford-Burnham Center for Chemical Genomics, 2016)
The whole screen tested about 360,000 compounds, of which about 1,100 (0.31%) were called active. The sample as a whole holds a higher share of actives than the screen did. A number with no mark means an inactive call. Rule as the data show it: active = activity change above about 30% (passing the limit was not always enough); inactive = the rest.

Target: Hepatocyte nuclear factor 4-alpha (Homo sapiens) (UniProt P41235)
Sequence (P41235 whole entry, looked up): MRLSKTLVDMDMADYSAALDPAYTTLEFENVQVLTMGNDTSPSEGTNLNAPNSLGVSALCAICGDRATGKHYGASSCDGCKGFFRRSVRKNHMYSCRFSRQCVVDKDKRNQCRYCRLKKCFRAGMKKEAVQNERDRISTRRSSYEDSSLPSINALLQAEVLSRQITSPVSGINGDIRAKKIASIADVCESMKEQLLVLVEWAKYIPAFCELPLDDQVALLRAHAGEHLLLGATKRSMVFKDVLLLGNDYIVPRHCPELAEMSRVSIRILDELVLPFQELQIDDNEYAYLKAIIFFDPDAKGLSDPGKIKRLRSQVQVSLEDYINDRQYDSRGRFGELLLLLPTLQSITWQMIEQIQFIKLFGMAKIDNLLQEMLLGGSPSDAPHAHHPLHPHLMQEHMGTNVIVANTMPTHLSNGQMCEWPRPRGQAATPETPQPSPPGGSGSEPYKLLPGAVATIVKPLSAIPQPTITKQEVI
Assay: HNF4-alpha DNA association modulation – biochemical, fluorescence polarization, FITC-DNA, primary screen (AID 1224865)
Conditions: HNF4a-FITC DNA binding, 1 h, at 10 µM, active compounds read high

SMILES | activity change
O=C(COC(=O)Cc1ccccc1F)NNC(=O)c1ccc(Cl)cc1 | -2.29%
Fc1cccc(Cc2c(-c3ccc(Cl)cc3)nc3ccc(Cl)cn23)c1 | 6.82%
COc1ccccc1N1CCN(C(=O)C(=O)N/N=C/c2ccccc2F)CC1 | -1.71%
CCCNC(=O)c1cc(C2CCCCN2S(=O)(=O)c2cn(C)cn2)on1 (stereo unspecified) | -2.31%
COC(=O)/C(C#N)=C/c1occc1C | -1.39%
CCOc1ccc(-c2nc(C)sc2CC(=O)O)cc1 | 1.37%
Cc1cc(C(=O)CC#N)c(C)n1-c1c(C)n(C)n(-c2ccccc2)c1=O | 11.5%
Cc1cc(NC(=O)CSc2nccn2-c2ccc([N+](=O)[O-])cc2)no1 | 35.4% (active)
Cc1cccc(C)c1NC(=O)C(c1cccc2ccccc12)n1c(=O)c(-c2ccco2)nc2ccccc21 (stereo unspecified) | 32.4%
Cc1cc(=O)oc2cc(OC(C)C(=O)Nc3ccc(N4CCOCC4)cc3)ccc12 (stereo unspecified) | -19.2%
O=C(Nc1ccc(Br)cc1)c1cc(S(=O)(=O)Nc2ccccn2)ccc1Cl | 0.97%
CCN(CC(=O)NCc1cccs1)C(=O)/C=C/c1ccc(C)cc1 | 0.98%
CC1CCCCC1NC(=O)C1CCCN1S(=O)(=O)c1cccc2nsnc12 (stereo unspecified) | -0.79%
O=C(COC(=O)c1cc(S(=O)(=O)N2CCOCC2)ccc1F)NC1CC1 | -0.17%
O=C(Nc1cc(Cl)ccc1N1CCOCC1)c1ccc(N2CCCC2=O)cc1 | -2.01%
CCOC(=O)/C(C#N)=C/c1ccc(N2CCCCC2)cc1 | 42.2% (active)
Cc1c(C=O)n(C)n(-c2ccccc2)c1=O | 1.77%
NC(CSC(c1ccccc1)(c1ccccc1)c1ccc(-c2ccccc2)cc1)C(=O)O (stereo unspecified) | -4.58%
C=CCn1c(SCC(=O)NC(=O)Cc2ccccc2)nc2ccccc2c1=O | 1.95%
NNc1cccc(C=Cc2ccccc2)cc1=O | 37.5% (active)
Cc1ccc(CNC(=O)c2cccc3c2C(=O)c2ccc(N4CCC(C)CC4)cc2S3(=O)=O)cc1 | 45.8% (active)
Cc1ccc(C(=O)OCC(=O)NC2CCCCCCC2)cc1C | -0.78%
O=C(Nc1ccncc1)c1cc(-c2ccccn2)nc2ccc(Br)cc12 | 43.9% (active)

SMILES | activity change
CCOC(=O)c1cccc(NC(=O)c2ccc(F)cc2F)c1 | 7%
Cc1nc2ccccc2n1CC(O)c1ccccc1 (stereo unspecified) | -4.17%
Oc1ccc(N=Cc2c(O)ccc3ccccc23)cc1 | 72% (active)
CC(=O)c1cc(NC(=O)c2ccccc2)c(=O)oc1/C=C/N(C)C | 102% (active)
Cc1ccccc1OCCC(=O)Nc1c(C)n(C)n(-c2ccccc2)c1=O | -0.09%
CCOC(=O)C1CCN(C(=O)C2CCN(S(=O)(=O)CC)CC2)CC1 | -4.66%
Cc1cccn2c(=O)c(/C=C3\SC(=S)N(CC(C)C)C3=O)c(NCCCOC(C)C)nc12 | 82.9% (active)
COc1cc(C)c(CN2CCN(C(=O)CCC(=O)c3ccc(C)s3)CC2)cc1OC | -0.43%
CCC(C)N1C(=O)S/C(=C/c2ccc(Sc3nc4ccccc4[nH]3)o2)C1=O (stereo unspecified) | 77.3% (active)
N#CCCN1CCN(S(=O)(=O)c2ccc(S(=O)(=O)NC3CCCCC3)cc2)CC1 | 0.96%
Cc1ccc(C)c(C(=O)COC(=O)Cn2[nH]c(=O)c3ccccc3c2=O)c1 | -0.2%
CC(C)Oc1ccc(C(=O)NCC(=O)Nc2ccc3c(c2)CCC3)cc1 | -0.66%
N/C(=N\S(=O)(=O)c1ccc(Cl)cc1)N1CCOCC1 | 4.34%
COc1ccc(CCNC2=CC(=O)CC(C)(C)C2)cc1 | 2.16%
Cc1c(C(=O)Nc2cccc(Cl)c2)cn2c(nc3ccccc32)c1C#N | 0.36%
O=C(CCN1C(=O)c2ccccc2C1=O)NNC(=O)c1ccc(Cl)cc1Cl | -1.42%
CSc1sc(C)cc1C1C(C#N)=C(N)N(c2cccnc2)C2=C1C(=O)CCC2 (stereo unspecified) | -3.92%
CCc1ccc(CN2C(=O)c3ccccc3C2C(=O)NCC2CCCO2)cc1 (stereo unspecified) | 0.41%
COc1cc(/C=N\NC(=O)c2nonc2N)c(OC)cc1Br | -0.19%
CCOc1ccc(/C=C(/NC(=O)c2ccccc2)C(=O)NCCC(=O)O)cc1 | 1.05%
C=CCn1c(SCc2cccc(F)c2)nc2cc(C(=O)N3CCC(C(N)=O)CC3)ccc2c1=O | 2.05%
COc1cc(/C=C(\C#N)c2nc3ccccc3[nH]2)ccc1O | 50.5% (active)
Cc1ccc(Cl)cc1NC(=S)N(CCN(C)C)Cc1cccs1 | -2.05%

SMILES | activity change
CCn1c(SCC(=O)Nc2ccc3c(c2)OCCO3)nc2c(c1=O)SC(C)C2 (stereo unspecified) | 1.48%
Cc1ccn2c(c1)nc(=O)c1cc(S(=O)(=O)N3CCC(C)CC3)ccc12 | 4.48%
O=C(O)c1ccc(NN=CC2=C(N3CCOCC3)/C(=C/c3ccccc3)CC2)cc1 | 41.5% (active)
CCOC(=O)[C@@H]1[C@H]2COc3cc(OC)ccc3[C@H]2N2C(=O)N(c3ccc(F)cc3)C(=O)[C@]12C | -1.52%
CCOc1ccc(C(=O)Nc2cccc(SC)c2)cc1 | 0.43%
O=C(CSc1nnc(Cn2cnc3ccccc32)o1)c1ccccc1 | 1.06%
CC(O)c1nc2ccccc2n1Cc1ccc([N+](=O)[O-])cc1 (stereo unspecified) | -3.67%
CC(=O)Nc1ccc(S(=O)(=O)N2CCC(C(=O)NC3CC3)CC2)cc1 | -2.11%
Cc1ccc(S(=O)(=O)N2CC(O)C[C@H]2C(=O)OCC(=O)Nc2ccc(N3CCOCC3)cc2)cc1C (stereo partly specified) | -2.65%
CCCCOC(=O)Nc1nnc(CC(=O)NCc2ccccc2)s1 | -1.39%
O=C(CCN1C(=O)/C(=C/c2cccs2)SC1=S)NNC(=O)c1cccc(O)c1 | 42.1% (active)
COc1ccc(C2COC(=O)C2=N)c(NC(=O)c2ccccc2)c1 (stereo unspecified) | -5.12%
Cc1ccc2[nH]c(=O)c(CN3CCCCC3)c(-c3ccccc3)c2c1 | -1.94%
O=C1CSC(c2cccc(F)c2)N1c1ccc(O)cc1 (stereo unspecified) | 1.06%
COc1cccc(OC)c1C(=O)Nc1ccc(Cc2ccncc2)cc1 | 41.2% (active)
CCc1ccc2nc3sc(C(=O)Nc4nnc(CC)s4)c(N)c3cc2c1 | 45.1% (active)
Cc1noc(C)c1S(=O)(=O)Nc1ccc(C(=O)N2CCN(c3ccc(F)cc3)CC2)cc1 | 1.2%
O=C1COc2ccc(S(=O)(=O)NCCc3ccc(Cl)cc3)cc2N1 | 1.98%
Cn1cccc1/C=C1\SC(=S)N(NC(=O)c2ccc(Cl)cc2)C1=O | 74.6% (active)
COc1ccc(C(C)=O)cc1COC(=O)Cn1cnc2ccccc2c1=O | 3.19%
C/C(=N/Nc1nc(-c2ccccc2)c(CC(=O)O)s1)c1ccccc1 | 48.6% (active)
COc1cccc(/C=N/NC(=O)c2[nH]nc3c2CCc2ccccc2-3)c1O | 49.2% (active)
COc1cc(NS(=O)(=O)c2ccc(NC(=O)c3ccc(S(=O)(=O)N4CCCCC4)cc3)cc2)ncn1 | -0.94%

SMILES | activity change
Clc1cccc(Cc2c(-c3cccc(Cl)c3)nc3ccc(Cl)cn23)c1 | 8.89%
Cc1nc(-c2ccccc2)cn2c1nc1ccccc12 | 43.5% (active)
Nc1c(N(CCCO)C(=O)C2CCCC2)c(=O)[nH]c(=O)n1Cc1ccccc1 | -0.45%
COc1cccc(-c2ccc3c(c2)S(=O)(=O)c2cccc(C(=O)O)c2C3=O)c1OC | 1.88%
O=C(CC1Nc2ccccc2NC1=O)Nc1ccccc1 (stereo unspecified) | 7.95%
COc1ccc(/C(C)=N/N2CCOCC2)c(O)c1 | 1.11%
O=S(=O)(Cc1ccccc1)c1nc2ccccc2n1Cc1ccccn1 | -0.31%
O=C(NCc1ccccc1)C1CNCC(C(=O)NCc2ccccc2)C1 (stereo unspecified) | -1.7%
CCc1nnc(NC(=O)c2ccco2)s1 | 0.04%
CN(CC(=O)Nc1cccc(F)c1)C(=O)CC1CCCC1 | -0.01%
Cc1nc(N)sc1N=Nc1c(C)n(C)n(-c2ccccc2)c1=O | 6.08%
Fc1cccc(Cc2c(-c3cccc(Cl)c3)nc3ccc(Br)cn23)c1 | 42.3% (active)
Cc1ccc2nc(-c3cccnc3)c(NC3CCCC3)n2c1 | 6.3%
Cc1cc(NC(=O)CSc2nnnn2-c2ccc(F)cc2)no1 | 2.72%
O=C(O)c1ccc(N=NN2CCOCC2)cc1 | 1.22%
O=C1CCC(C(=O)N2CCCCO2)CN1Cc1cccc(C(F)(F)F)c1 (stereo unspecified) | 1.26%
CCCN(CCC)c1nc2c(C)cccn2c(=O)c1/C=C1/SC(=S)N(Cc2ccco2)C1=O | 8.02%
O=C1Nc2cc(C(=O)N3CCN(c4ccc(F)cc4)CC3)ccc2NC1CSCc1cccc(F)c1 (stereo unspecified) | 102% (active)
O=C(CC1SC(=Nc2ccccc2F)N(CCN2CCOCC2)C1=O)Nc1ccc(F)cc1F (stereo unspecified) | 2.99%
CCC(c1nc2ccccc2[nH]1)n1c(=O)c(-c2cccs2)nc2ccccc21 (stereo unspecified) | 4.95%
CC(C)CC(=O)Nc1ccc(Cc2ccncc2)cc1 | 1.88%
CCOc1ccc(C(=O)Nc2cccc(-c3ccc4nncn4n3)c2)cc1 | -0.86%
